rCAG binder: molecules binding r(CAG) RNA repeats | r(CAG) RNA repeat, TO-PRO-1 dye displacement fluorescence | inhibition, % at 3 µM | 1.3% of 370,000 active;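 active = inhibition above the plate cutoff, the mean of all test compounds on that plate plus 3 SD, cut at about 35% in these data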;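 note: higher means more dye released from RNA so lower well fluorescence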
DNMT1 inh: blocks human DNA methyltransferase DNMT1; DNMT1 molecular beacon, Hinp1I cleavage, fluorescence; inhibition (reported as % activation of signal), % at 10 µM; 0.83% of 360,000 active; AID 588458; in the data active = inhibition above about 50%
LEDGF integ inh: blocks HIV-1 LEDGF/p75-dependent DNA integration | 0.64% of 370,000 active | TR-FRET IN-LEDGF/p75 DNA integration, Eu/Cy5 | inhibition, % at 3.7 µM;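 active = inhibition above the screen-wide mean plus 3 SD, cut at about 13% in these data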;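 note: signal is the Cy5 over europium emission ratio at 671 and 618 nm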
UHRF1 MBD2 ctr: UHRF1 methyl-DNA binding inhibition. inhibition, % at 4.4 µM. 0.75% of 370,000 active. UHRF1 binding to methylated oligo, TR-FRET. AID 687016; in the data active = inhibition above about 21%;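 note: UHRF1 SRA domain binding a hemimethylated CpG hairpin DNA probe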
Target sequence (Q96T88 whole entry, looked up, the tested form may be a part): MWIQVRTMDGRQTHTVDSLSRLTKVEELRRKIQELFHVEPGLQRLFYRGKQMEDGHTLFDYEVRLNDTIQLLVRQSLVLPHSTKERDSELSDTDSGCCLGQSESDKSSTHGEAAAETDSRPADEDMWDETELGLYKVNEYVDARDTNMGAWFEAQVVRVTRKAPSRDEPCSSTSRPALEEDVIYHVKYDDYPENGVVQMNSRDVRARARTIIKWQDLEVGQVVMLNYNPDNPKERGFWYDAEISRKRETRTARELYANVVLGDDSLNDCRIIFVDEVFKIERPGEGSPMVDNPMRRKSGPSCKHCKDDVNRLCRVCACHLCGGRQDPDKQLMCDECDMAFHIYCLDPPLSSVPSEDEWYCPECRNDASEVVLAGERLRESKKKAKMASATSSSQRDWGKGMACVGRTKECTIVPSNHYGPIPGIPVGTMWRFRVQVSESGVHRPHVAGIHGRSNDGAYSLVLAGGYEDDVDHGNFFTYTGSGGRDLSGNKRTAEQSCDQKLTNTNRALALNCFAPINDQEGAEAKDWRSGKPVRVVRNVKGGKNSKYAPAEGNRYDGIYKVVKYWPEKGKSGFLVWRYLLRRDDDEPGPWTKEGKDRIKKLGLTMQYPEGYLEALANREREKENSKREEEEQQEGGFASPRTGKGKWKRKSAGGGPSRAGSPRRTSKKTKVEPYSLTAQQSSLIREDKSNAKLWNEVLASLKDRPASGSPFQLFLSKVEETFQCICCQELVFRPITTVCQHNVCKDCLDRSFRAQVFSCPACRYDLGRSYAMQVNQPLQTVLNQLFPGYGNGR
PG9 binder: PG9 antibody binding by small molecule; TR-FRET gp120-PG9 antibody binding; inhibition, % at 6.7 µM; 0.43% of 360,000 active; in the data active = inhibition above about 8.5%
MBD2 inh: MBD2-methylated oligo binding inhibition; Q9UBB5; TR-FRET, MBD2 binding to methylated oligonucleotide; inhibition, % at 4.4 µM; 0.31% of 370,000 active; AID 686964; in the data active = inhibition above about 13%
DNMT1 interf DR: counter-screen for DNMT1 inhibitors: spectral interference, dose response. molecular beacon fluorescence. shares compounds with DNMT1 inh. 200 tested, under 10 active. IC50, µM; call rule not given here
DNMT1 inh conf: DNMT1 inhibition confirmation, single concentration; inhibition, % at 10 µM; AID 602385; 8% of 2,300 active; shares compounds with DNMT1 inh; DNMT1 molecular beacon HinP1I cleavage, fluorescence;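 active = average inhibition of at least 30% in the single-concentration confirmation test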
Beacon interf: beacon fluorescence artifact counter-screen; shares compounds with DNMT1 inh; DNMT1 molecular beacon spectral interference counterscreen, fluorescence 485/520; activation (fluorescence interference), % at 10 µM; 1% of 2,300 active; AID 602387;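 active = activation of at least 30% at 10 µM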;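 note: DNMT1 catalytic domain with a HinP1I cleavage step and a FAM/dabcyl DNA beacon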
Of the large screens only hits and unclear results are named; the others gave an inactive call (follow-up assays come after a bar, where shown). Sampled rows, rich in hits. Any-hit rate of the full collection: about 3.5%.

CCc1cccc(NC(=O)CCS(=O)(=O)c2ccc(Br)cc2)c1	DNMT1 inh 87.6 | DNMT1 inh conf inactive | Beacon interf inactive
CCC(=O)c1ccc(OCc2ccccc2)c(OC)c1	none
CCNCc1cc(Br)c(OCC(=O)Nc2ccccc2)c(OC)c1	none
CCOc1ccc(Br)cc1/C(C)=N\NC1=NCCN1	none
CCN1C(=O)[C@H]2[C@H]3CN=C(SC)N3[C@@](C)(C(=O)OC)[C@H]2C1=O	none
COC(=O)C1=C(O)/C(=C\c2ccc(CNC(=O)C(=O)Nc3ccc(C)cc3)o2)N=C1C	DNMT1 inh 96 | DNMT1 inh conf inactive | Beacon interf inactive
O=C(Nc1ccccc1)Nc1nnc([C@@H]2C[C@H](O)[C@@H](CO)O2)s1	none
C/C(=C/c1nc(N)n(Cc2ccccc2)c1Cc1ccccc1)Cn1[nH]c(=O)n(-c2ccccc2)c1=O	none (no result: DNMT1 inh, PG9 binder)
Cc1ccc(C(=O)Nc2sc3c(c2C(=O)NCc2ccco2)CCCC3)cc1	none
O=C(C[C@H]1C/C=C\C[C@H](NC(=O)OCC2c3ccccc3-c3ccccc32)C(=O)O[C@H](c2ccccc2)CNC1=O)N[C@H](CO)Cc1ccccc1	DNMT1 inh 57 (no result: rCAG binder, LEDGF integ inh, UHRF1 MBD2 ctr, PG9 binder, MBD2 inh) | DNMT1 inh conf inactive | Beacon interf inactive
O=C(COC(=O)c1cccnc1Cl)Nc1ncc(Cl)cc1Cl	none
COc1ccc2c3c(cccc13)N(C)N=C2C	DNMT1 inh 93.4 | DNMT1 inh conf inactive | Beacon interf inactive
CC(=O)OCCc1[nH]c2ccccc2c1C	none
COc1cc(OC)cc(C(=O)N[C@H](C(=O)Nc2cc(F)ccc2C)C(C)C)c1	none
COc1cc(/C=N/n2nnnc2N)ccc1OC(C)=O	none
Cc1ccccc1CNC(=O)c1csc([C@@H]2O[C@H](CO)[C@@H](O)[C@H]2O)n1	none
Cc1c(Cl)cnc(NC(=O)COC(=O)c2ccc([N+](=O)[O-])s2)c1Cl	DNMT1 inh 63 | DNMT1 inh conf inactive | Beacon interf inactive
C=CCn1c(SCC(=O)C(C)(C)C)nnc1-c1ccc(Cl)cc1	none (no result: DNMT1 inh, PG9 binder)
CCCCn1c(N)c(N(CCC(C)C)C(=O)c2ccc(-c3ccc([N+](=O)[O-])cc3)o2)c(=O)[nH]c1=O	DNMT1 inh 84 | DNMT1 inh conf inactive | Beacon interf inactive
Cc1ccc(S(=O)(=O)N2CCCC2CNC(=O)C(=O)Nc2ccc(F)cc2)cc1 (stereo not given)	DNMT1 inh 54 | DNMT1 inh conf inactive | Beacon interf inactive
CCN(CC)C(=O)[C@H]1C[C@H](CC(=O)NCCN2CCOCC2)C(=O)N2CCc3c([nH]c4cc(-c5ccco5)ccc34)[C@]12C	none
Fc1ccc(CNc2ccc(N3CCN(Cc4ccccc4)CC3)cc2)cc1	DNMT1 inh 62.2 | DNMT1 inh conf inactive | Beacon interf inactive
CC(=O)OCC1=C(C(=O)O)N2C(=O)C(NC(=O)c3ccc(COc4cccc(Cl)c4Cl)o3)C2SC1 (stereo not given)	DNMT1 inh 88 | DNMT1 interf DR inactive | DNMT1 inh conf 41 | Beacon interf inactive
CS(=O)(=O)Nc1ccc(C(=O)NC2CCCC2)cc1	DNMT1 inh 79.7 | DNMT1 inh conf inactive | Beacon interf inactive
COc1ccccc1-c1nnc(NC(=O)c2ccc3c(c2)OCO3)s1	DNMT1 inh 55 | DNMT1 inh conf inactive | Beacon interf inactive
CCOC(=O)c1ccc(NC(=O)C(=O)NCc2ccc(/C=C(/C#N)C(=O)NCCOC)o2)cc1	none
O=S(=O)(NCc1ccccc1)c1ccccc1NCc1ccc(Cl)cc1	none
CCOc1cc(/C=C2/C(=N)N3N=C(CC)SC3=NC2=O)ccc1OC(=O)c1ccco1	none
COc1cc(C2(C)SCCCS2)cc(OC)c1OC	none (no result: DNMT1 inh)
CN(C)/C=C/C=C1C(=O)CCCC1=O	DNMT1 inh 55.0 | DNMT1 inh conf inactive | Beacon interf inactive
O=C(COC(=O)C1CC2C=CC1C2)NCc1ccco1 (stereo not given)	DNMT1 inh 89 | DNMT1 inh conf inactive | Beacon interf inactive
N#C/C(=C\c1ccc(OC(=O)c2ccc(Cl)s2)cc1)c1nc2ccccc2[nH]1	DNMT1 inh 83 | DNMT1 inh conf inactive | Beacon interf inactive
O=C(O)C1C2CCC1C(O)C2 (stereo not given)	none
CCN(C[C@H]1[C@@H](c2ccc(C3=CCCC3)cc2)[C@H](CO)N1Cc1ccccn1)S(=O)(=O)c1ccccc1[N+](=O)[O-]	none (no result: DNMT1 inh, PG9 binder)
Oc1ccc(F)c2cccnc12	DNMT1 inh 68 | DNMT1 inh conf inactive | Beacon interf inactive
O=C(COc1ccc(Cl)cc1Cl)NN=C1c2ccccc2-c2ccccc21	DNMT1 inh 87 | DNMT1 inh conf inactive | Beacon interf inactive
O=C(C[C@H]1C/C=C\C[C@@H](Cc2ccc(F)cc2)C(=O)O[C@H](c2ccccc2)CNC1=O)N[C@@H](CO)Cc1ccccc1	DNMT1 inh 85 | DNMT1 inh conf inactive | Beacon interf inactive
Cc1nc2ccc(NC(=O)CCS(=O)(=O)c3ccc(Cl)cc3)cc2s1	none
COc1ccc(OCC(=O)Nc2ccc(N3CCCCC3)cc2)cc1	none
O=C(O)Cn1nc2c3c(cccc3c1=O)-c1ccccc1-2	none
C[C@H](CO)N1C[C@H](C)[C@@H](CN(C)Cc2cccc(O)c2)OCc2cnnn2CCCC1=O	none
O=C(CCS(=O)(=O)c1ccc(Br)cc1)NCCc1ccccc1	DNMT1 inh 83.7 | DNMT1 inh conf inactive | Beacon interf inactive
Cc1nc(SCc2nc3ccccc3[nH]2)c2oc3cc(Br)ccc3c2n1	none
CC1(C(=O)NCc2ccccc2)CCC(=O)N1C1CCN(Cc2ccccc2)CC1 (stereo not given)	none (no result: DNMT1 inh)
Cc1cc(C)c(C(=O)COC(=O)Cn2cnnn2)cc1C	none
CC(C)N(C(=NCc1ccccc1)NC(=O)c1ccccc1)C(C)C	none
O=C(N/N=C/c1cccc([N+](=O)[O-])c1)c1cc2ccccc2o1	DNMT1 inh 94 | DNMT1 inh conf inactive | Beacon interf inactive
C=CCNC(=O)COC(=O)CCC(=O)c1cccs1	DNMT1 inh 64 | DNMT1 inh conf inactive | Beacon interf inactive
COC(=O)C1CCN(C(=O)CSc2nc3nc(C)cc(C)n3n2)CC1	DNMT1 inh 63 | DNMT1 inh conf inactive | Beacon interf inactive

Screens (PubChem BioAssay)
